According to PubChem BioAssay (NCI):
The panel holds about 83,000 compounds, 20% with a hit somewhere; the sample as a whole holds those more often.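 Each cell line was grown in a 96-well plate and treated with one concentration of compound for 48 hours. Values below 10 were considered active.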 Values without a mark were called inactive. Active and inactive are the calls of the source.

What follows are compounds tested on EKVX NSCLC (assay: NCI-60 one-dose screen, 48 h (100 = growth as untreated, 0 = no growth, -100 = all killed)). Settings: 10 µM unless noted.
Experimental: Growth inhibition of the EKVX human Non-Small Cell Lung tumor cell line is measured as a screen for anti-cancer activity. Cells are grown in 96 well plates and exposed to the test compound for 48 hours. Compounds are tested at a single concentration, which is 10^-5 M for most compounds. The reported endpoint is percent growth (GI% or GIPRCNT), where numbers from 0 - 100% represent growth inhibition, and numbers from -100% - 0 represent cell death. For example, a value of 40 represents 60% growth inhibition. A value of 0 means no net growth occurred over the course of the experiment. A value of -40 indicates 40% of cells at the beginning of the experiment died by the end of the experiment. A value of -100 means all cells are dead at the end of the experiment.
NCI-60 Human Tumor Cell Lines Screen was performed using the standard one-dose NCI protocol, which is described in more detail at https://dtp.cancer.gov/discovery_development/nci-60/default.htm.
Compounds with GIPRCNT values below 10 were considered active. Activity score was based on GIPRCNT using the following formula: […]
Score is 0 for GIPRCNT values of 100 or above, 50 for GIPRCNT values of 0, and 100 for GIPRCNT values of -100.

SMILES	growth
NCCCNc1nc2ccccc2c2c(=O)c3cccc(F)c3sc12	60.4%
CNC(C)[C@H]1CCC2C3CCC4C[C@@H](N(C)C(=O)c5ccccc5)CC[C@]4(C)C3CC[C@@]21C (stereo not given in full)	24.5%
CCCCCCCCCCCCCCCCCC1OCC(COC(=O)O[C@]2(CC)C(=O)OCc3c2cc2n(c3=O)Cc3cc4ccccc4nc3-2)O1 (stereo not given in full)	92.4%
C=C1C(=O)O[C@H]2[C@H]1CC/C(COC(=O)CSCC(=O)OC/C1=C/CC[C@@]3(C)O[C@H]3[C@H]3OC(=O)C(=C)[C@@H]3CC1)=C\CC[C@@]1(C)O[C@@H]21	57.7%
C[C@]12CC[C@@H]3c4cc(OC(F)F)c(OS(N)(=O)=O)cc4CC[C@H]3[C@@H]1CC[C@@H]2O	40.2%
O=C1c2cccc3cccc(c23)C(=O)N1Nc1nc(N2CCOCC2)nc(N2CCN(c3ccccc3)CC2)n1	50%
Cc1c(C(=O)N[C@@H](Cc2ccccc2)C(=O)C(=O)NCc2ccc(F)cc2)[nH]c2ccccc2c1=O	85.3%
c1ccc2c(-c3nc(-c4c[nH]c5ccncc45)cs3)c[nH]c2c1	35%
COc1ccc2nc(NC(=O)c3cccnc3Nc3ccc(S(N)(=O)=O)cc3)sc2c1	92%
Cc1nc2cnc(N)c(C#Cc3cncc(C(=O)Nc4ccc(CN5CCN(C)CC5)c(C(F)(F)F)c4)c3)c2nc1C	7.92% (active)
COc1ccc(-c2conc2-c2ccccc2)cc1	52.7%
COc1cccc(-c2nn(-c3ccccc3)cc2-c2ccnc(N3CCOCC3)c2)c1	82.2%
CC(C)n1cnc2c(Nc3cccc(Cl)c3)nc(N[C@H]3CCCC[C@@H]3N)nc21	54.1%
CCCCNC(=O)Oc1ccc(/C(=C(\C)c2ccc(Cl)cc2)c2ccc(OCCN(CC)CC)cc2)cc1	75%
c1cc(NCCc2ccncc2)nc(-n2cnc3ccccc32)c1	102%
CCCCOc1ccc(/C=N/NC(N)=S)cc1	85.9%
O=C(N/N=C/[C@@H](O)[C@H](O)[C@H](O)CO)c1ccc(NC(=O)c2cccnc2)cc1	100%
CCCCCCn1c(-c2ccc(C(=O)O/N=C(\N)c3ccc(OC)cc3)cc2)nc(-c2ccccc2)c1-c1ccccc1	-75.6% (active)
C=CCc1cc(C)ccc1NC(C(=O)NCC(=O)OC)c1ccccc1 (stereo not given)	93.9%
CCCCCCCCCCCCCCCCCCOc1ccccc1CC(=O)OCC[N+](CC)(CC)CC	43.4%

SMILES	growth
O=C(CSc1nc2ccccc2[nH]1)Nc1cccc(Cl)c1	94.7%
COc1ccc(-n2c(N)c(-c3nc4ccccc4[nH]3)cc(C#N)c2=O)cc1	79.1%
COc1ccc(CNC(=O)C(=O)[C@H](Cc2ccccc2)NC(=O)c2[nH]c3ccccc3c(=O)c2C)cc1	95.5%
Nc1nc(-c2cccc3ccccc23)cc2ccccc12	46%
COc1ccc(-c2cc(-c3cc(OC)c(OC)c(OC)c3)nc(N3CCOCC3)c2C#N)cc1	64.9%
O=C(CSc1nccc(Nc2ccc(S(=O)(=O)Nc3nccs3)cc2)n1)c1ccc(C(F)(F)F)cc1	94.4%
NCCCNc1nc2ccccc2c2c(=O)c3cc(C(F)(F)F)ccc3sc12	71.6%
FC(F)(F)c1cc(Nc2ccc3c(OCCCN4CCOCC4)cccc3n2)ccc1Cl	48.8%
CN1CCN(c2ccc(-c3ccc4ncc(C#N)c(Nc5ccc(F)c(Cl)c5)c4c3)cc2)CC1	54.4%
COc1ccc(-c2[nH]c3ccc(OC)cc3c2/C=C(\C#N)S(=O)(=O)c2ccccc2)cc1	36.8%
COc1cc(-c2nc3sccn3c2-c2ccnc(NCCCNS(=O)(=O)c3ccc(F)cc3)n2)ccc1F	83.6%
Cc1ccc(-c2nc(N3CCN(CC(=O)Nc4ccc(Cl)c(C(F)(F)F)c4)CC3)c3ccccc3n2)cc1	87.3%
CN(C(=O)NCc1cccc(F)c1Cl)[C@H](COC(=O)Nc1cc2ccccc2cn1)CC(O)CO (stereo not given in full)	77.4%
COc1ccc(-c2nc(NN)c3c(C)nn(-c4ccc(F)cc4)c3n2)cc1	59.4%
O=C(Nc1c2ccccc2nc2ccccc12)c1ccccc1CN1C(=O)c2ccccc2C1=O	43.1%
COc1cc(C(=O)N/N=C/c2cc3cc(OCc4ccccc4)ccc3nc2OC)cc(OC)c1OC	85.4%
CCOC(=O)c1cn2ncnc(Oc3ccc(NC(=O)NCCN4CCN(C)CC4)c(Cl)c3)c2c1C	66.3%
Cc1ccc(C(=O)N/N=C/c2cccc(Oc3ccccc3)c2)cn1	77.4%
CCOC(=O)c1cn2ncnc(Oc3ccc(NC(=O)NCCN(C)C)c(Cl)c3)c2c1C	79.3%
COc1ccc(S(=O)(=O)n2cc(C3OC(c4cc(OC)c(OC)c(OC)c4)=NN3C(C)=O)c3ccccc32)cc1OC (stereo not given)	78.9%
